Source: PubChem BioAssay (NCI)
Compounds without any hit were thinned out: in the full panel of roughly 83,000, 20% have a hit.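 Step 1: grow cells in 96-well plates. Step 2: add test compound at a single concentration. Step 3: incubate 48 h. Step 4: record percent growth.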 Values without a mark were called inactive. Activity calls are given as the source filed them. The calls were made as follows: active = growth percent below 10; inactive = the rest.

Experiments:
Experiment in all cases: NCI-60 one-dose screen, 48 h (100 = growth as untreated, 0 = no growth, -100 = all killed)
Settings in all cases: 10 µM unless noted
HCT-15 colon = system: HCT-15 colon
HT29 colon = system: HT29 colon
SNB-75 CNS = system: SNB-75 CNS
SNB-19 CNS = system: SNB-19 CNS
U251 CNS = system: U251 CNS
PC-3 prostate = system: PC-3 prostate
SK-MEL-5 melanoma = system: SK-MEL-5 melanoma
UACC-62 melanoma = system: UACC-62 melanoma
LOX IMVI melanoma = system: LOX IMVI melanoma
SK-MEL-28 melanoma = system: SK-MEL-28 melanoma

Row | Compound | growth (HCT-15 colon) | growth (HT29 colon) | growth (SNB-75 CNS) | growth (SNB-19 CNS) | growth (U251 CNS) | growth (PC-3 prostate) | growth (SK-MEL-5 melanoma) | growth (UACC-62 melanoma) | growth (LOX IMVI melanoma) | growth (SK-MEL-28 melanoma)
1 | CSc1nc2sc3c(c2c(=O)n1-c1ccc([N+](=O)[O-])cc1)CCCCC3 | 94.6% | 92.6% | 89.7% | 86% | 84.5% | 85.5% | 96.4% | 87.1% | 94.7% | 105%
2 | COc1ccc(-c2nn(-c3ccccc3)cc2/C=C2/SC(=S)N(C)C2=O)cc1 | 74.2% | 64.6% | 33.3% | 60.7% | 8.95% (active) | 84.9% | 98.5% | 86% | 77.1% | 108%
3 | CN(C)CCCn1c2c(c3ncccc3c1=O)C(=O)c1ccccc1-2 | 28.6% | 20.9% | 79% | 37.3% | 29% | 39% | 30.7% | 34.6% | 19.1% | 65%
4 | Nc1ncnc2c1N=C(c1ccc3c(c1)OCO3)CC(c1ccc([N+](=O)[O-])cc1)N2 (stereo not given) | 77% | 86.6% | 59.5% | 86.6% | 86.8% | 47% | 70.3% | 64.8% | 75.5% | 110%
5 | COc1cc2oc(-c3cccc(NC(=O)c4cccc(Br)c4)c3)cc(=O)c2c(OC)c1OC | 31.3% | 34.7% | 62.6% | 75.2% | 53.9% | 34.6% | 48.6% | 57.1% | 39.6% | 71.1%
6 | O=C(Nc1cccnc1Nc1ccc(F)cc1)c1cn(Cc2cccc(Oc3ccccc3)c2)nn1 | 43.4% | 53.1% | 65.6% | 67.8% | 51.4% | 61.6% | 39.3% | 44.8% | 48.5% | 68.7%
7 | O=C(CSc1nc2ccc([N+](=O)[O-])cc2[nH]1)Nc1ccc(F)cc1 | 64.9% | 71.6% | 51.1% | 69.2% | 45.7% | 54.9% | 32.5% | 25.1% | 64.8% | 61.8%
8 | Cc1ccc(/C=N/Nc2nc(Nc3ccccc3)nc(-n3nc(C)cc3C)n2)cc1 | 25.2% | 32.7% | 83.4% | 74.4% | 33.8% | 31.1% | -12.6% (active) | 44.9% | 32.6% | 68.6%
9 | N#Cc1c(-c2ccc(Cl)cc2)nc(SCC(=O)NC2=NN=C(c3ccccc3)CS2)[nH]c1=O | 72.4% | 104% | 80.5% | 85.8% | 77.3% | 78.6% | 84.2% | 75.1% | 69.5% | 76.3%
10 | O=C(CSc1nc(-c2ccccc2)[nH]c1S(=O)(=O)c1ccccc1)NC1CC1 | 28.2% | 95.1% | 98.1% | 101% | 20.1% | 80.8% | 35.6% | 94.6% | 44.8% | 120%
11 | C#COc1cccc(Nc2ncnc3ncc(NC(=O)CCl)cc23)c1 | -30.3% [6.25 µM] (active) | -65.2% [6.25 µM] (active) | 49.5% [6.25 µM] | 20% [6.25 µM] | -73.3% [6.25 µM] (active) | 20.6% [6.25 µM] | 47.1% [6.25 µM] | 27.2% [6.25 µM] | -94.2% [6.25 µM] (active) | 55.4% [6.25 µM]
12 | Cc1cc2c(O)c(-c3cccc(Cl)c3)c3sc(=O)oc3c2cc1C | 43.2% | 111% | 36.1% | 45.4% | 21.9% | 60.9% | 18.9% | 27% | 45.1% | 52.2%
13 | COC(=O)c1cc(-c2ccc(S(C)(=O)=O)cc2)[nH]c1N/N=C/c1c(Cl)cccc1Cl | 26.2% | 14.5% | 10.1% | 22.8% | 26.8% | 15.6% | 25.7% | 58% | 43.6% | 28.2%
